Screening data as filed in PubChem BioAssay.
A selection: hits, their analogues and other compounds. The true share with any hit is near 4.8%.
hgDAF-12 ag: hgDAF-12 agonism, primary luciferase screen; HEK293 GAL4-hgDAF12 UAS-luciferase reporter, agonist luminescence; normalized to butyrate control; activation, % at 6.8 µM; hit rate 1.8% among 370,000;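 active means activation above a cutoff set at the mean of all screened compounds plus 3 SD, cut at about 10% in these data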;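 further: 0% = DMSO wells and 100% = sodium butyrate wells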
ssDAF-12 act: activators of S. stercoralis DAF-12 nuclear receptor | HEK293 ssDAF-12/GRIP1 lit1-tk-luc reporter, luminescence; % of 3 µM dafachronic acid response | activation, % at 6.8 µM | hit rate 1% among 370,000 | AID 652126;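 active means activation above the mean over all tested compounds plus 3 SD, cut at about 0.9% in these data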;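 further: 0% = DMSO-only wells and 100% = 3 µM delta7-dafachronic acid wells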
DAX1 inh-1: inhibitors of human orphan nuclear receptor DAX1 (NR0B1); P51843; HEK293 Gal4-DAX1 luciferase reporter, luminescence; inhibition, % at 6.75 µM; hit rate 0.99% among 340,000; AID 504766;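 active means inhibition above the mean over all tested compounds plus 3 SD, cut at about 4.2% in these data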;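 further: 0% = DAX1-transfected cells with DMSO and 100% = empty-vector control cells with DMSO; inhibition shows as a rise in luminescence from relieved DAX1 repression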
Target sequence (P51843 207-470 limits assumed): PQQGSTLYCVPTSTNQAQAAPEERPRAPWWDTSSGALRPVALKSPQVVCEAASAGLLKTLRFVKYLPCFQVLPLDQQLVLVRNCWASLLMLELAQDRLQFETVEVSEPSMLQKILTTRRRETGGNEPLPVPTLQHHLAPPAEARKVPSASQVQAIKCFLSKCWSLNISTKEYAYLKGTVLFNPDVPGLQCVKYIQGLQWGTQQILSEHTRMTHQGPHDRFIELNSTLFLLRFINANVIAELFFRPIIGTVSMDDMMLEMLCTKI
hcDAF-12 act: H. contortus DAF-12 activation, primary screen | HEK293 hcDAF-12 lit1-tk-luc reporter, luminescence; 0% DMSO, 100% Δ7-dafachronic acid | activation, % at 6.8 µM | hit rate 1.4% among 370,000;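 active means activation above the mean of all tested compounds plus 3 SD, cut at about 5.5% in these data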;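 further: 100% = response to 3 µM Δ7-dafachronic acid high control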
Rev-erbA mod: modulators of human Rev-erb alpha DNA binding | P20393 | Rev-erbα–FITC-DNA binding, fluorescence polarization, 90 min | activity, % at 10 µM | hit rate 0.79% among 370,000 | AID 1259318;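 active means activity above about 14%, limit read from the data; passing the limit was not always enough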;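 further: 0% = DMSO wells with 35 nM protein and 100% = DMSO wells with 750 nM protein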
DAX1 inh-2: DAX1 (NR0B1) inhibition, primary screen | hit rate 1.1% among 370,000 | inhibition, % at 6.8 µM | HEK293T StAR-luciferase reporter, SF-1/DAX-1 repression relief;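 active means inhibition above the mean over all tested compounds plus 3 SD, cut at about 3.6% in these data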;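 further: 0% = DAX-1 cells with DMSO and 100% = cells lacking DAX-1 with DMSO; higher inhibition means more luminescence from relief of DAX-1 repression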
* marks the source's active call; other numbers are inactive results; . = no result given.

SMILES | hgDAF-12 ag | ssDAF-12 act | DAX1 inh-1 | hcDAF-12 act | Rev-erbA mod | DAX1 inh-2
CC(C)c1ccc(N2C(=O)CC(NNC(=O)c3cccnc3)C2=O)cc1 (stereo not given) | 1 | -1 | 5.6* | 0 | -6 | 0
COc1ccc(OCC2CCNCC2)cc1 | 4 | 0 | 4.5* | 1 | -2 | 0
CN(C)C=Nc1ccc(Cn2cnc3nc4ccc(Cl)cc4cc3c2=O)cc1 | 2 | 0 | . | 4 | 0 | 1
COC(=O)C1CN(Cc2ccc(F)cc2)CCS(=O)(=O)N1Cc1ccc(C)cc1 (stereo not given) | -2 | -2 | . | -1 | -6 | -1
Cc1cccc(Nc2nc(-c3ccccn3)cs2)n1 | 13* | 1.1* | 0 | 6.0* | -1 | 3
COc1cccc(/C=C2\SC(=S)N(CC3CCCO3)C2=O)c1 (stereo not given) | 13* | 0 | -1 | 0 | 0 | -1
CCNC(=O)N(C)[C@H]1C[C@H]2c3[nH]c4cccc(-c5ccc6c(c5)OCO6)c4c3CCN2C[C@H]1[C@H](C)O | -6 | -1 | . | -2 | -1 | -1
CN(CCOC(=O)c1cccs1)C1CN(Cc2cn(Cc3ccccc3Cl)nn2)S(=O)(=O)C1 (stereo not given) | 5 | -1 | . | 1 | -3 | 1
O=c1c2cc3cccnc3nc2ncn1Cc1cccs1 | 0 | -1 | . | 2 | 1 | 1
CN(C)N=Nc1ccc(S(N)(=O)=O)cc1 | -2 | -2 | 0 | 0 | 5 | 0
CCOC(=O)[C@@]12CCCC=C1N(CCc1ccc(Cl)cc1)C(=O)[C@H]2CC(=O)NCc1cccc2ccccc12 | -2 | -1 | . | -1 | 2 | 0
C#CCN1CC(N(C)CCOC(=O)CCCc2ccccc2)CS1(=O)=O (stereo not given) | -1 | -1 | . | -3 | 4 | 0
O=C(C(=O)N1CCN(C(=O)c2ccccc2C(F)(F)F)CC1)c1cccc(C(F)(F)F)c1 | -2 | 0 | . | -1 | 6 | 0
CC(Sc1ccccn1)C(=O)Nc1ccccc1 (stereo not given) | 13* | 0 | 2 | 3 | 0 | 2
CC(=O)N1CCc2cc(NC(=O)c3ccc(C)cc3)ccc21 | 11* | -1 | -1 | 2 | -2 | 2
O=C(Nc1ccc(F)cc1)NC1CCCCCCC1 | 12* | -1 | 0 | 0 | 2 | 4
Cc1cc(C)n2c(SCC(O)=C(C#N)c3nc4ccccc4[nH]3)nnc2n1 | -1 | -1 | 0 | 1 | -15 | 0
O=C(c1cccc(Br)c1)c1coc2ccc(O)cc12 | 13* | 0 | 1 | 4 | -2 | 1
O=C(c1cc(-c2cccc(O)c2)on1)N1CCCC1 | 13* | 0 | 3 | 6 | -4 | 2
Cc1ncc2c(c1OC(=O)c1ccccc1)COC(C)(C)OC2 | 1 | -1 | 5.1* | 0 | 21 | 0
CC(C)(C)N(NC(=O)Nc1cccc(F)c1)C(=O)c1ccccc1Cl | 0 | -1 | . | 0 | 5 | 0
OCc1cc(Br)ccc1OCc1nc2ccccc2s1 | . | . | 1 | . | . | .
COc1ccc(-n2c(SCc3ccc([N+](=O)[O-])cc3)nnc2-c2ccco2)cc1 | 2 | -2 | . | -3 | 3 | -1
CC(Sc1ncccn1)C(=O)N1CCc2ccccc21 (stereo not given) | -1 | -1 | 1 | 5.8* | 2 | 1
Cc1ccc(NC(=O)CSc2nnc(C)c(=O)n2N)cc1Cl | 0 | -1 | -1 | 0 | -3 | -1
SMILES | hgDAF-12 ag | ssDAF-12 act | DAX1 inh-1 | hcDAF-12 act | Rev-erbA mod | DAX1 inh-2
CC1CCN(C(=O)CCCOc2ccc(Cl)cc2)CC1 | 3 | 1.3* | 1 | -1 | 4 | 0
Cc1ccc(NC(=O)CCCCCNS(=O)(=O)c2ccc(C)cc2)cc1 | -1 | 1.1* | 1 | 2 | -1 | 1
CCC[C@H]1[C@@H](NC(=O)C2CCOC2)CC[C@@]23CCCN2C(=O)CCC[C@@H]13 (stereo not given in full) | -1 | -1 | . | 1 | -2 | .
NNC(=O)c1ccc(Cn2cc(Br)cn2)o1 | 3 | -1 | 4.5* | -1 | -4 | 0
COc1ccc(NC(=S)NC(=O)C2CCCCC2)cc1 | 4 | -1 | 2 | 1 | -2 | 3.8*
CC(=O)c1cccc(NC(=S)NC(=O)c2ccccc2)c1 | 12* | -1 | 1 | 0 | 11 | 1
CS(=O)(=O)Nc1ccc(C2=NN(S(C)(=O)=O)C(c3ccc4c(c3)OCO4)C2)cc1 (stereo not given) | 11* | -1 | 2 | 1 | 1 | 3
CN1C(=O)c2ccc(N3CCCC3)cc2C1=O | -1 | -1 | 1 | 2 | 2 | 0
Cc1cc(OCC(C)CN2CCC(C(O)(c3ccccc3)c3ccccc3)CC2)ccc1Br (stereo not given) | 3 | -2 | . | -3 | 3 | -1
C(=N\Nc1nc2ccccc2s1)/c1ccccn1 | -14 | -3 | . | -5 | -3 | -3
O=C(c1ccc(N2CCOCC2)cc1)c1cccs1 | 12* | 0 | 3 | 6 | 3 | 3.8*
COc1ccc(NC(=O)c2sc(NC(=O)C3CC3)nc2C)cc1 | 1 | 0 | 1 | 1 | 1 | 0
Brc1ccccc1/C=N/Nc1ccccn1 | 9 | 0 | 1 | 4 | 1 | 0
Cc1nc2c(N)nn(C)c2nc1C | 1 | -1 | -1 | -1 | 2 | 1
O=C(N[C@H](C(=O)N1CCC[C@H]1C(=O)NC1CCCC1)C1CCCCC1)c1ccco1 | 2 | -1 | . | -1 | 0 | 0
COc1cc(C(=O)NCc2ccc(OCCN(C)C)cc2)cc(OC)c1OC | 1 | 0 | 0 | -1 | 4 | 0
Cc1ccc(NC2SC(=O)N(CC(=O)O)C2=O)cc1 (stereo not given) | 2 | 1.2* | 1 | 5 | -2 | 0
CS(=O)(=O)c1ccc2nc(NC(=O)Oc3ccccc3)sc2c1 | 3 | -1 | 2 | -2 | -3 | -1
CSc1ccccc1OCc1cc(C(=O)NC2CCOC(C)(C)C2)no1 (stereo not given) | 2 | -1 | -1 | -1 | 7 | 0
